Source: PubChem (Small Molecule Screening Facility, UW Madison)
RMI FANCM FP – blocks RMI1/RMI2 complex binding to FANCM MM2 peptide. AID 1159607. Fluorescence polarization, RMI core complex with F-MM2 peptide; hits give low values. actives 0.58% (n = 70,000). FP signal (polarization) at 33 µM; in the data active = FP signal below about 40
Large screens that a line does not name were inactive; ! = not active in a repeat. The sample as a whole holds a higher share of hits than the screen did.

Cc1[nH]c2ccccc2c1C(Nc1ccccn1)c1cccc([N+](=O)[O-])c1 (centres undefined)	RMI FANCM FP 25!
O=C(Nc1ccc(F)c(C(F)(F)F)c1)C1CCN(c2ccc(-c3ccco3)nn2)CC1	none
Cc1cc(-c2nnc(NC(=O)CCS(=O)(=O)c3ccc(F)cc3)o2)nn1C	none
Cc1ccc(-c2csc(/C(C#N)=C/Nc3ccc(Cl)c(C(F)(F)F)c3)n2)cc1	none
Cc1cc(Nc2ccc(S(=O)(=O)Nc3nccs3)cc2)c2ccc(C(F)(F)F)cc2n1	none
Cn1c(=O)cc2c3c(c(Br)ccc31)C(=O)c1ccccc1-2	none
Cn1c(C2CCN(S(C)(=O)=O)CC2)nn(CC(=O)Nc2ccccc2)c1=O	none
Cc1cc(NC(=O)CSc2nnc(C(C)C)c3cnn(-c4ccc(C)c(C)c4)c23)no1	none
N#C/C(=C\Nc1ccc(S(=O)(=O)N=C(N)N)cc1)c1nc(-c2ccc([N+](=O)[O-])cc2)cs1	none
CN1C(=O)C(C)(C)COc2ccc(NC(=O)OCc3ccccc3)cc21	none
O=C(CSc1nccn2nc(-c3ccccc3)cc12)Nc1ccc(F)cc1	none
CC1(C)Cc2cccc(OCC(=O)NCCc3ccc(Cl)cc3)c2O1	none
CCc1c2c(nc3sc(C(=O)Nc4ccc(-c5nc6ccccc6s5)cc4)c(N)c13)CC(C)(C)CC2=O	none
COc1ccc(-c2cc(-c3ccc(C)c(C)c3)nc3sc(C(=O)Nc4nsc(-c5ccc(Cl)cc5)n4)c(N)c23)cc1	none
Cc1nc(C)c(C(=O)Nc2cccc(Br)c2)o1	none
Cc1csc2nc(O)c(C(=O)NCc3ccco3)c(=O)n12	none
O=C1OC(=O)c2ccc(Br)c3cccc1c23	none
O=C(c1cccnc1Oc1ccccc1)N1CCN(C2c3ccccc3-c3ccccc32)CC1	none
CCSc1ccc2c3c(cccc13)C(=O)N(Cc1ccccc1)C2=O	none
CN(C(=O)N1CCN(c2ccccc2)CC1)c1ccccc1	none
O=C(NCC1CCCO1)c1ccc(Cn2c(=S)[nH]c3ccc(Br)cc3c2=O)cc1 (centres undefined)	none
O=[N+]([O-])c1ccc(SCCOS(=O)(=O)c2cccc(C(F)(F)F)c2)c2nonc12	none
O=[N+]([O-])c1cccnc1Oc1ccc(-c2nnco2)cc1	none
Nc1ccc(-n2cnnn2)cc1	none
CC(=O)N1CC(C)=C(C#N)C1O (centres undefined)	RMI FANCM FP -1
CC(C)(C)C(=O)N1CCN(C2c3ccccc3-c3ccccc32)CC1	none
O=C(Cc1ccc(Cl)cc1)Nc1ccc2c(c1)CN(C(=O)c1ccco1)CC2	none
Cc1cccc(N2CCN(C(=O)CCc3nc4sc5c(c4c(=O)[nH]3)CCCCC5)CC2)c1C	none
COC(=O)c1sc2ccccc2c1NC(=O)c1cc(Cl)sc1Cl	RMI FANCM FP 30
S=C(NC1CCCCC1)N1CCn2cccc2C1c1ccc(Cl)cc1Cl (centres undefined)	none
Cc1ccc(-c2cnc(SCC(=O)Nc3cc(Cl)ccc3C)o2)cc1C	none
O=C1COc2cc(Cl)ccc2N1Cc1nc(-c2ccncc2)no1	none
COc1cccc2cc(C(=O)Nc3nnc(-c4ccc(SC)cc4)o3)oc12	RMI FANCM FP 32
Cc1cccc(NC(=O)NCCS(=O)(=O)c2c(C)n(Cc3ccc(F)cc3)c3ccccc23)c1	none
O=C1c2cc(Cl)c(Cl)cc2C(=O)N1c1ccc(Oc2ccccc2)cc1	none
CCc1cc(=O)[nH]c2nnc(SCc3cccnc3)n12	none
CCOc1ccc(-c2nc(CSc3n[nH]c(=O)c4cc(-c5ccco5)nn34)c(C)o2)cc1OC	none
COc1ccc(CNC(=O)Cc2csc(Nc3cccc(Cl)c3)n2)cc1	none
Cc1ccc([N+](=O)[O-])cc1S(=O)(=O)N1CCN(c2ncnc3c2nnn3-c2cccc(F)c2)CC1	none
Cc1cc(F)ccc1S(=O)(=O)NCC1CCN(C2CCCC2)CC1	none
O=c1[nH]c2n[nH]c(=S)n2c2c1CCCC2	none
COc1ccc(S(=O)(=O)NCc2ccco2)cc1C(=O)O	RMI FANCM FP 1
Cc1ncc(CO)c2c1Oc1[nH]c(-c3ccc(F)cc3)nc(=S)c1C2	none
Nc1cc(=O)[nH]c(C(F)(F)F)n1	none
Cc1cc2c3c(c1)c(O)c(-c1ccccc1)c(=O)n3CCC2	none
O=C(COC(=O)c1ccc([N+](=O)[O-])cc1[N+](=O)[O-])c1cccs1	none
NS(=O)(=O)c1ccc(NC(=O)c2cc[n+]([O-])cc2)cc1	none
CC(=O)OC1CCC2(C)C3CC(=O)C4(C)C(CC5OC6(CCC(C)CO6)[C@@H](C)C54)C3CC[C@H]2C1 (some centres undefined)	none
COC(=O)/C=C1\SC(=O)N(CN2CCOCC2)C1=O	none
CC1=C(Cl)C(O)=CC(=O)C12Oc1cc(O)c(Cl)c(C)c1C2=O (centres undefined)	RMI FANCM FP 11
CCNc1[nH]c(=S)nc2sc3c(c12)CCN(C)C3	RMI FANCM FP -15
O=C(COc1ccc(Cl)cc1Cl)NCC(c1ccsc1)N1CCCCCC1 (centres undefined)	none
CS(=O)(=O)N1CCCC(C(=O)N(Cc2ccccc2)c2nc3c(F)cccc3s2)C1 (centres undefined)	none
Cc1cc(NS(=O)(=O)c2ccc(NC(=O)c3cc(Cl)ccc3[N+](=O)[O-])cc2)no1	none
Cc1ccc(NC(=O)CC2Nc3cc(C)c(C)cc3NC2=O)c(Br)c1 (centres undefined)	none
Cn1c(=NC(=O)c2ccc(C#N)cc2)sc2cc(Br)ccc21	none
COc1ccc(Cl)cc1C(=O)N1CCN(c2nc3ccc(SC)cc3s2)CC1	none
CC1(C)CC(=O)c2cc(-c3ccc(Br)cc3)n(-c3ccccc3F)c2C1	none
CCCCCOc1ccc(C(=O)NN)cc1	none
O=C(NCCCO)C(=O)Nc1ccc(Cl)c(N2CCCS2(=O)=O)c1	none
N#C/C(=C/C1=Cc2ccccc2OC1)c1nc2ccccc2s1	none
Oc1c(Br)cc(Br)cc1C=Nc1ccccc1F	RMI FANCM FP -4
CS(=O)(=O)c1ccc(-c2nnc(N)o2)cc1	none
Cc1ccc2c(c1)Cc1c(nc(-c3ccccc3)nc1SCC(=O)Nc1cccc(C(=O)O)c1)O2	RMI FANCM FP 14
COc1cc(/C=C/C(=O)Nc2nnc(-c3ccc(C(F)(F)F)cc3)o2)cc(OC)c1OC	none
O=C(Nc1cccs1)N1CCn2cccc2C1c1ccc(F)cc1 (centres undefined)	RMI FANCM FP 15
O=C(CCc1nc2sc3c(c2c(=O)[nH]1)CCCCC3)N1CCN(Cc2ccc3c(c2)OCO3)CC1	RMI FANCM FP 28
Cc1ccccc1C(=O)N/N=C\c1ccc(OC(=O)c2ccccc2)cc1	none
CCC(C(=O)Nc1cc(-c2cccs2)nn1-c1nc(C)c(C)c(=O)[nH]1)c1ccccc1 (centres undefined)	none
CC(C)(C)c1nn2cnnc2n(/N=C\c2ccccc2[N+](=O)[O-])c1=O	none
Cc1cc(-c2ccccc2)nc(SCC(=O)Nc2cccc(C(F)(F)F)c2)n1	none
O=C(Nc1ccc(C(F)(F)F)cc1)O/N=C\c1ccccn1	none
CN1CCN(C(CNC(=O)c2ccc(C(F)(F)F)cc2)c2ccc(N(C)C)cc2)CC1 (centres undefined)	none
Cn1c(=O)cc2c3c(c(NS(=O)(=O)c4ccccc4)ccc31)C(=O)c1ccccc1-2	RMI FANCM FP 9
COc1ccc2nc(-c3ccc(F)c(NC(=O)Cc4ccccc4)c3)cn2n1	none
Cc1cccc2c1Oc1nc(-c3ccccc3)nc(SCC(=O)Nc3ccc4c(c3)OCCO4)c1C2	none
COC(=O)c1cc(S(=O)(=O)N2CCN(c3ccc(OC)cc3)CC2)oc1C	none
O=C1c2ccc3ccccc3c2-c2cccc3cccc1c23	none
O=C(NCc1ccccn1)Nc1c[nH]c2ccccc12	RMI FANCM FP 25
COC(=O)c1ccc(NC(=O)C(=O)NCCN2CCN(c3ccc(F)cc3)CC2)cc1	none
